Measured values as given in PubChem BioAssay AID618 (Sanford-Burnham Center for Chemical Genomics, 2007).
Among all 87,000 compounds or so, about 540 (0.62%) were called active. Entries that show only a call come without a potency. How the calls were made is not given here. Many of the other results were omitted from the sample, so actives are more common in it than they were. Potency and affinity values are given separately.

Test: MT1-MMP gene expression reporter suppression – cell-based, luciferase reporter, luminescence (AID 618);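 further: actives suppress MT1-MMP promoter-driven transcription so potencies describe inhibitors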
Conditions: MT1-MMP promoter luciferase reporter cells

Row | SMILES | outcome
1 | Cc1ccnc(SCC(=O)N2CCN(c3ccccc3)CC2)n1 | inactive
2 | CCN(CC(O)Cn1c2ccccc2c2ccccc21)S(=O)(=O)c1ccc(C)cc1 (stereo not given) | inactive
3 | COC(=O)c1ccc(OC(=O)c2ccc(OC)c(OC)c2)c(OC)c1 | inactive
4 | CCCC/C(O)=C1\C(=O)CC(C)(C)CC1=Nc1ccccc1OC | inactive
5 | CCN(CC)CCCNC(=O)c1[nH]c(C)c(C(=O)NC2CCCCC2)c1C | inactive
6 | O=C(CSc1nc2ccccc2c(=O)n1NC(=O)Cc1ccccc1)NCc1ccco1 | inactive
7 | Cn1nnnc1Sc1ncnc2scc(-c3ccc(F)cc3)c12 | inactive
8 | COc1ccc(N/N=C(\C=N\O)C(=O)c2ccc(OC)cc2)cc1 | active
9 | CCC(C)NC(=O)c1cc2cc3ccc(OC)cc3nc2s1 (stereo not given) | inactive
10 | Cc1ccc(C(=O)CC2(O)C(=O)N(Cc3ccc4c(c3)OCO4)c3ccccc32)cc1 (stereo not given) | inactive
11 | O=C(CC1(O)C(=O)Nc2ccccc21)c1ccc(-n2cccc2)cc1 (stereo not given) | inactive
12 | COc1cccc(N2CCN(c3ncnc4c3[nH]c3ccc(F)cc34)CC2C)c1 (stereo not given) | active
13 | O=C(COC(=O)c1cccs1)c1ccccc1 | inactive
14 | Cc1c(C(=O)OCC(C)C)[nH]c2c1C(=O)CC(c1ccco1)C2 (stereo not given) | active
15 | COc1ccc(-c2nc(C#N)c(N3CCOCC3)o2)cc1OC | inactive
16 | CCC(=O)N1CCNC(=O)C1CC(=O)Nc1ccc(C)c(Cl)c1 (stereo not given) | inactive
17 | CSc1nc2nc(C(F)(F)F)cc(-c3ccccc3)n2n1 | inactive
18 | O=C(Nc1nc2ccc(Cl)cc2s1)c1ccco1 | inactive
19 | Cc1cc2c(c(=O)n1C1CC1)C(c1cccc(Cl)c1)C(C#N)=C(N)O2 (stereo not given) | inactive
20 | COc1ccc(N2CCN(C(=O)c3ccc(CS(=O)(=O)c4ccc(OC)cc4)o3)CC2)cc1 | inactive
21 | N#Cc1c(/N=C/c2cccs2)sc2c1CCC2 | inactive
22 | CCCCOc1ccc(C(=O)Nc2cccc(C)n2)cc1 | inactive
23 | CSc1cc(-c2ccc(Cl)cc2)n(Cc2ccccc2)c(=O)c1C#N | inactive

Row | SMILES | outcome
24 | COCCn1c(C)cc(C(=O)CSc2nncn2-c2ccccc2)c1C | inactive
25 | CC(C)NC(=O)c1ccccc1NC(=O)CN(c1ccc2c(c1)OCO2)S(C)(=O)=O | inactive
26 | O=C(c1cc(-c2ccc(Cl)cc2Cl)on1)N1CCN(C(=O)c2ccco2)CC1 | inactive
27 | Cc1nnc2n(C3CCCCC3)c(=O)c3c4c(sc3n12)CCC4 | inactive
28 | O=c1c2ccccc2nc2c3ccccc3c3nncn3n12 | inactive
29 | Cc1ccc(C(=O)N2c3ccccc3N(Cc3ccccc3)C(=O)C2(C)C)cc1 | inactive
30 | CCC1=C2CC[C@H]3C(=O)N(CC(=O)OC)C(=O)[C@H]3[C@H]2[C@@]2(Cc3ccccc3)C(=NCCc3c[nH]c4ccccc34)OC(=O)N2C1=O | inactive
31 | COC(=O)Cc1ccc(NC(=O)c2ccc(C)c(C)c2)cc1 | inactive
32 | COc1ccc2c(c1)C(C)=CC(C)(C)N2C(=O)CN1C(=O)CCC1=O | inactive
33 | O=C1N(Cc2ccccc2F)c2ccccc2C12OCCCO2 | inactive
34 | CCN(CCNC(=O)CC1Oc2ccccc2NC1=O)c1ccccc1 (stereo not given) | inactive
35 | CC1CCc2nc(NC(=O)C3CC3)sc2C1 (stereo not given) | inactive
36 | COc1ccccc1-c1nnc2n1N=C(c1ccc(O)c(O)c1)CS2 | inactive
37 | O=C(CSc1ncnc2ccccc12)N1CCN(c2ccccc2)CC1 | inactive
38 | CC(C)(C)C(=O)Nc1ccc2oc(-c3cc(F)c(F)cc3Cl)nc2c1 | inactive
39 | O=C(NC(NC1CCS(=O)(=O)C1)C(=O)c1ccccc1)c1ccc(Cl)cc1 (stereo not given) | inactive
40 | c1nc(N2CCOCC2)c2[nH]cnc2n1 | inactive
41 | CCOc1ccc(OCc2cccc(C(=O)O)c2)cc1 | active
42 | CCN(CC)CCOC(=O)c1cccc(Cl)c1 | inactive
43 | CCOC(=O)COc1cccc2c(=O)n(CC(=O)NCc3ccc4c(c3)OCO4)ccc12 | inactive
44 | OC(COc1ccccc1)CSc1ncn[nH]1 (stereo not given) | inactive
45 | COc1cccc(CN2C(=O)c3ccccc3C2C(=O)NCC2CCCO2)c1 (stereo not given) | inactive
46 | CCOc1ccc(NC(=O)CSc2nnc(Cn3c(=O)sc4ccccc43)n2C)cc1 | inactive

Row | SMILES | outcome
47 | Cc1ccc(C)c(SCC(=O)OCC(=O)Nc2ccc(S(=O)(=O)N3CCOCC3)cc2)c1 | inactive
48 | CCOC(=O)N1CCN(CCC(=O)Nc2ccccc2OC)CC1 | inactive
49 | c1ccc(-c2noc(-c3ccc4c(c3)OCO4)n2)nc1 | active
50 | Cc1ccc(/C=C/C(=O)c2ccccc2)cc1 | inactive
51 | c1ccc(CN2CCN(c3nc4ccccc4c4ccccc34)CC2)cc1 | inactive
52 | Cc1csc2ncc(C(=O)Nc3ccc(C(F)(F)F)cc3)c(=O)n12 | inactive
53 | O=C(O)c1cnn(-c2ccccc2)c1-n1cccc1 | inactive
54 | Cc1onc(-c2ccccc2Cl)c1-c1nc(-c2ccccn2)no1 | inactive
55 | Cc1ccc(C)c(C(=O)CSc2nnnn2C(C)C)c1 | inactive
56 | CSc1sc(C(=O)O)c2c1C(=O)CCC2 | inactive
57 | Nc1sc2c(c1C(=O)NC1CCS(=O)(=O)C1)CCCC2 (stereo not given) | inactive
58 | COc1ccc(Cc2nnc3n2N=C(c2cc4ccccc4o2)CS3)cc1OC | inactive
59 | Cc1cc(NCCCN2CCOCC2)n2ncc(-c3ccccc3)c2n1 | inactive
60 | CCOc1ccc(-c2cc(CCCC(=O)Nc3cccc(OC)c3)no2)cc1 | inactive
61 | Nc1ccc2oc(-c3ccccc3Cl)nc2c1 | active
62 | COc1cc(C2CC(=O)n3c(nc4ccccc43)S2)cc(OC)c1OC (stereo not given) | inactive
63 | CCC(C)NC(=O)Nc1ccc2c(c1)N(C)C(=O)c1ccccc1S2 (stereo not given) | inactive
64 | O=S(=O)(Nc1cccc2ncccc12)c1cccs1 | active
65 | O=C(Nc1nc(-c2ccccn2)cs1)C1COc2ccccc2O1 (stereo not given) | inactive
66 | CCOc1cccc2cc(-c3cn4cc(C)ccc4n3)c(=O)oc12 | active
67 | Cc1cc(NC(=O)COC(=O)c2n[nH]c3ccccc23)no1 | inactive
68 | Cc1sc2nc(SCC(=O)NCc3cccs3)[nH]c(=O)c2c1C | inactive
69 | COC(=O)CCS(=O)(=O)c1nc(-c2ccccc2)cc(C(F)(F)F)n1 | inactive

Row | SMILES | outcome
70 | O=C(NCc1ccc2c(c1)OCO2)c1c[nH]c2ccc(S(=O)(=O)N3CCOCC3)cc2c1=O | inactive
71 | O=S(=O)(c1ccc2c(c1)OCCO2)N1CCN(c2nc3ccccc3s2)CC1 | inactive
72 | O=C(NC1CCCCC1)NC1(C(=O)N2CCN3CCCC3C2)CCCCC1 (stereo not given) | inactive
73 | CC[C@]1(O)CC2CN(CCc3c([nH]c4ccccc34)[C@@](C(=O)OC)(c3cc4c(cc3OC)N(C=O)[C@H]3[C@@](O)(C(=O)OC)[C@H](OC(C)=O)[C@]5(CC)C=CCN6CC[C@]43[C@@H]65)C2)C1 (stereo not given in full) | active
74 | COc1ccccc1NC(=O)CSc1nnc(-c2ccccc2)o1 | inactive
75 | CCCS(=O)(=O)C(=C(Nc1ccc(OC)cc1)Nc1ccc(OC)cc1)S(=O)(=O)CCC | inactive
76 | CC(C)COC(=O)CNc1n[nH]c(=S)[nH]c1=O | inactive
77 | COc1ccc(CCNC(=O)N2CCOCC2)cc1 | inactive
78 | Cc1c(C(=O)OCC2CCCO2)[nH]c2c1C(=O)CC(c1ccc(N(C)C)cc1)C2 (stereo not given) | inactive
79 | COc1cccc(C(=O)Cn2c(NCCO)nc3ccccc32)c1 | inactive
80 | CC(=O)NC(C1C(=O)CC(C)(C)CC1=O)(C(F)(F)F)C(F)(F)F | inactive
81 | CCOC(=O)c1sc2nc(C)cc(C)c2c1N | inactive
82 | CCCCc1ccc(-c2ccc(Br)cc2)nc1 | inactive
83 | Cc1cc(NC(=O)c2ccccc2F)n(-c2nc3ccccc3[nH]2)n1 | inactive
84 | Cc1cc(C(=O)Nc2ccccc2)oc1C | inactive
85 | CCC(=O)N(Cc1ccc(S(N)(=O)=O)cc1)C1CC(=O)N(c2ccc(OC)cc2)C1=O (stereo not given) | inactive
86 | CC(C)(O)c1cc(=O)sc2nc3ccccc3n12 | inactive
87 | O=C(Cc1ccccc1)Nc1ccc(NC(=O)c2ccco2)nc1 | inactive
88 | O=c1cc(O)c(-c2ccccc2Cl)c(Cl)[nH]1 | inactive
89 | COC(=O)C1=C(C)NC(C)=C(C(=O)OC)C1c1ccc2ccccc2n1 | inactive
90 | CCOc1ccc(S(=O)(=O)NCCC2=CCCCC2)c2ccccc12 | inactive
91 | Cc1ccc(C)c(C(=O)CC2(O)C(=O)Nc3ccccc32)c1 (stereo not given) | inactive
92 | Cc1cc2nnc(SCC(=O)N3C(C)CCCC3C)n2c(N)n1 (stereo not given) | inactive

Row | SMILES | outcome
93 | COc1cccc(NC(=O)C2C3C=CC4(O3)C2C(=O)N(C2CC2)C4C(=O)NC2CCCCC2C)c1 (stereo not given) | inactive
94 | O=C(O)C1=C(C(=O)N2CCN(C(=O)c3ccco3)CC2)CCCC1 | inactive
95 | COc1cccc(C2CC(=O)Nc3cc4c(cc32)OCCO4)c1OC(C)C (stereo not given) | inactive
96 | CC(Cc1ccccc1)NC(=O)C1CCCNC1=O (stereo not given) | inactive
97 | COc1ccc(NC(=O)CCn2nnc(-c3ccc(C)cc3)n2)cc1OC | inactive
98 | c1ccc2nc3c(nc2c1)sc1nc2ccccc2n13 | inactive
99 | CC1CCc2nc(NC(=O)CN3CCOCC3)sc2C1 (stereo not given) | inactive
100 | CSc1ccccc1NC(=O)c1ccccc1N(C)S(C)(=O)=O | inactive
101 | Cc1ccc(C)c(N2CCN(C(=O)c3ccc(CS(=O)(=O)c4ccccc4C)o3)CC2)c1 | inactive
102 | O=C(Oc1ccc(-c2ccccc2)cc1)N1CCOCC1 | inactive
103 | O=C(Nc1nc2ccccc2[nH]1)c1ccccc1F | active
104 | O=C(NNC(=O)c1ccc(SCC2CCCO2)c([N+](=O)[O-])c1)c1ccc(F)cc1 (stereo not given) | inactive
105 | O=c1[nH]c(CN2CCN(c3ccc([N+](=O)[O-])cc3)CC2)nc2ccsc12 | inactive
106 | CC(=O)Nc1c2c(nn1-c1ccc(C)cc1C)CSC2 | inactive
107 | c1ccc(-c2noc(-c3cccnc3)n2)nc1 | inactive
108 | COc1ccccc1NC(=S)NNC(=O)c1ccccc1 | inactive
109 | O=C(CSc1nc2ccccc2[nH]1)Nc1cc(C(F)(F)F)ccc1N1CCOCC1 | inactive
110 | CC(C)(C)c1ccc(S(=O)(=O)NCc2ccc(C(=O)N3CCCC3)cc2)cc1 | inactive
111 | COc1ccc(C(=O)C(CN2CCOCC2)c2ccccc2)cc1 (stereo not given) | inactive
112 | CN1/C(=C\C(=O)C(F)F)C(C)(C)c2ccccc21 | inactive
113 | CCOC(=O)N1CCN(C(=O)CN(C2CCCCC2)S(=O)(=O)c2ccc(Cl)cc2)CC1 | inactive
114 | S=C(Nc1ccccc1)c1ccccn1 | inactive
115 | NC(=O)C1CCN(C(=O)c2cc3ccccn3n2)CC1 | inactive
